Results published in paper PMC7862700, “An all-to-all approach to the identification of sequence-specific readers for epigenetic DNA modifications on cytosine”.

Assays:
Experiment in all cases: DAPPL (digital affinity profiling via proximity ligation, sequencing); 10 mM Tris-HCl pH 7.5, 50 mM NaCl, 1 mM DTT, 4% glycerol, room temperature, 30 min; GST-TFs on glutathione beads, 16-mer random dsDNA library, 0.1% formaldehyde crosslink after washing; high values mean tight binding
[1] = target: T1, FLI1 (Homo sapiens, UniProt Q01543 1-452); details: protein: recombinant; tags: N-terminal GST; dsDNA, one strand shown
T1 sequence: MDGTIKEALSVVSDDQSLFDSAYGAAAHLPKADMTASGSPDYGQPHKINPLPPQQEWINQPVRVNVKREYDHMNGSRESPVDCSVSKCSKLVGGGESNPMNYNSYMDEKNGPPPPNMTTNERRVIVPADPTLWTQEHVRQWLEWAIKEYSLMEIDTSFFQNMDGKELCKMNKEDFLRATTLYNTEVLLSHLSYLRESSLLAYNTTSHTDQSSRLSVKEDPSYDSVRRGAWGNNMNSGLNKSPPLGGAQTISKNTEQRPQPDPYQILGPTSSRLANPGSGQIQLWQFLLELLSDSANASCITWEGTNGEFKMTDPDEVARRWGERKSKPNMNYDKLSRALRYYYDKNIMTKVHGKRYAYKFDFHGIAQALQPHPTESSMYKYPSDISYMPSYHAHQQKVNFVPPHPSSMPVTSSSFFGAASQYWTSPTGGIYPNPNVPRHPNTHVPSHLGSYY
Summary of the method: (§1)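 Human transcription factors fused to GST were expressed in yeast, captured on glutathione beads, given DNA barcodes and pooled with a GST-only negative control. Pools were incubated with 200 nmole of a 16-mer random double-stranded DNA library in Tris/NaCl/DTT/glycerol buffer at room temperature for 30 min. They were then washed, crosslinked with 0.1% formaldehyde, proximity-ligated (BsaI/T4 ligase, 1 h, 37 °C), PCR-amplified and sequenced on an Illumina NextSeq500. Binding signal is each 6-mer's read frequency for a factor divided by its frequency for the GST control.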

[2] = target: T2, ELK1 (Homo sapiens, UniProt P19419 1-428); details: protein: recombinant; tags: N-terminal GST; dsDNA, one strand shown
T2 sequence: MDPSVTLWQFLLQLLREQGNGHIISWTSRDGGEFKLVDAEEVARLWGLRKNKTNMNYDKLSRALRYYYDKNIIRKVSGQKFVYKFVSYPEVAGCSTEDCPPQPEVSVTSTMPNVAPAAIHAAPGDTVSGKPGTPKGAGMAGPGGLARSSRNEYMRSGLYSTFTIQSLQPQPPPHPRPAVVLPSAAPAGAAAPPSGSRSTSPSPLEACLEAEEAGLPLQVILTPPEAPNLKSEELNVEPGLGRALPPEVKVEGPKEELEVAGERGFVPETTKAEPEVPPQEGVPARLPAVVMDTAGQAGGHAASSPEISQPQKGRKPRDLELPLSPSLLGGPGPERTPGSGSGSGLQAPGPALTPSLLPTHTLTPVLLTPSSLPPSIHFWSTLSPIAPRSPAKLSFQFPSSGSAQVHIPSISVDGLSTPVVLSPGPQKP
Summary of the method: as §1

[3] = target: T3, GABPA (Homo sapiens, UniProt Q06546 1-454); details: protein: recombinant; tags: N-terminal GST; dsDNA, one strand shown
T3 sequence: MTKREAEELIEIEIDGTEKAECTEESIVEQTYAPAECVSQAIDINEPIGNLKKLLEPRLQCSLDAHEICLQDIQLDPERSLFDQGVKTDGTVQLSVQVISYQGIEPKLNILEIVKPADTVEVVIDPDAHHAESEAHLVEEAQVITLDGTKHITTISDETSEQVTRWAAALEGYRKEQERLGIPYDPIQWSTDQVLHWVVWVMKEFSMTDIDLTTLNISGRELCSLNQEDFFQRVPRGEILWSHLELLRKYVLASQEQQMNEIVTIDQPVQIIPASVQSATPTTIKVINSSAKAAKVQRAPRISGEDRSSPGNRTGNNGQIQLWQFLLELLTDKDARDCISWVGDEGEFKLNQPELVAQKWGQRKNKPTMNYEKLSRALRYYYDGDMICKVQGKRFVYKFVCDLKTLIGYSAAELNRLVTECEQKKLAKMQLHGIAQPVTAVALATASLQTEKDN
Summary of the method: as §1

[4] = target: T4, ERG (Homo sapiens, UniProt P11308 1-479); details: protein: recombinant; tags: N-terminal GST; dsDNA, one strand shown
T4 sequence: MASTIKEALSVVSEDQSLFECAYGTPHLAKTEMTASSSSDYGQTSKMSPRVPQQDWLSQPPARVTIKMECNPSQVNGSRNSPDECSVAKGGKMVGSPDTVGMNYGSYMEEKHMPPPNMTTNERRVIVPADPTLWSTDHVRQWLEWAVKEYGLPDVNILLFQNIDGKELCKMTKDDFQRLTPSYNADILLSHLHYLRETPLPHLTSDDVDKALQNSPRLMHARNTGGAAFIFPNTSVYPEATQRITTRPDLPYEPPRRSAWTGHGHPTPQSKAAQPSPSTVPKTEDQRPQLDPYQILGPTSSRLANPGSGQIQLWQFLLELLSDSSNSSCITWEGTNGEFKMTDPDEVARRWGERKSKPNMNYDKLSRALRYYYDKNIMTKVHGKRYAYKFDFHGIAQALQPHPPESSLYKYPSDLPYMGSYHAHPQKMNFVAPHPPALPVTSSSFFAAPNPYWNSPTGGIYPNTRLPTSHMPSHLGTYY
Summary of the method: as §1

[5] = target: ELF1 (Homo sapiens, UniProt P32519 1-619); details: protein: recombinant; tags: N-terminal GST; dsDNA, one strand shown
Summary of the method: as §1

[6] = target: T5, EHF (Homo sapiens, UniProt Q9NZC4 1-300); details: protein: recombinant; tags: N-terminal GST; dsDNA, one strand shown
T5 sequence: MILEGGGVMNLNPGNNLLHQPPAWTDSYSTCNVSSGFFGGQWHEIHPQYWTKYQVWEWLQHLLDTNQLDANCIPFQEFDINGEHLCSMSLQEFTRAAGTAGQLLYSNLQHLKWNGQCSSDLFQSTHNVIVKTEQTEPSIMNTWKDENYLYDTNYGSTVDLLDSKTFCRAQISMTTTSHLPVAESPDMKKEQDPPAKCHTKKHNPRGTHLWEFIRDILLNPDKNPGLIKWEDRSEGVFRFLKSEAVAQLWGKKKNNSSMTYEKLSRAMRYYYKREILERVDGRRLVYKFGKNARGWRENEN
Summary of the method: as §1

[7] = target: SPI1 (Homo sapiens, UniProt P17947 1-270); details: protein: recombinant; tags: N-terminal GST; dsDNA, one strand shown
Summary of the method: as §1

[8] = target: SPIB (Homo sapiens, UniProt Q01892 1-262); details: protein: recombinant; tags: N-terminal GST; dsDNA, one strand shown
Summary of the method: as §1

[9] = target: T6, ELK3 (Homo sapiens, UniProt P41970 1-407); details: protein: recombinant; tags: N-terminal GST; dsDNA, one strand shown
T6 sequence: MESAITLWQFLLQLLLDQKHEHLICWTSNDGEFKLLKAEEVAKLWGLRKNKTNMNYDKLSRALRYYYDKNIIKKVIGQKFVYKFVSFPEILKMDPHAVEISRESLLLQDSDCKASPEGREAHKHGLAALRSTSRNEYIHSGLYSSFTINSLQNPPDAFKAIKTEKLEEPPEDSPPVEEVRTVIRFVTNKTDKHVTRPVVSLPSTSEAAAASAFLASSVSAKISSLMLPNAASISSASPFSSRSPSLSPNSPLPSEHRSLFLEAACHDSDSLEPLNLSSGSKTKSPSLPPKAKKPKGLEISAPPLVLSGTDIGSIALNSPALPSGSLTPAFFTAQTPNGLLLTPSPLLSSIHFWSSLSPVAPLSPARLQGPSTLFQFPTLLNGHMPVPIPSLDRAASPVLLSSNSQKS
Summary of the method: as §1

[10] = target: T7, FEV (Homo sapiens, UniProt Q99581 1-238); details: protein: recombinant; tags: N-terminal GST; dsDNA, one strand shown
T7 sequence: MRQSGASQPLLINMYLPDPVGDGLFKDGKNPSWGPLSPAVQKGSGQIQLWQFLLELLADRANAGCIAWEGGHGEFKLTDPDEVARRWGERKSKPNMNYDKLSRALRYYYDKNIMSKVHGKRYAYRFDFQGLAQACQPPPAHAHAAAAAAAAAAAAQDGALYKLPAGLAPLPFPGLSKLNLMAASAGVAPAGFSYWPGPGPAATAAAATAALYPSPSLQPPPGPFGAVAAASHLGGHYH
Summary of the method: as §1

[11] = target: ETV5 (Homo sapiens, UniProt P41161 1-510); details: protein: recombinant; tags: N-terminal GST; dsDNA, one strand shown
Summary of the method: as §1

[12] = target: HSF1 (Homo sapiens, UniProt Q00613 1-529); details: protein: recombinant; tags: N-terminal GST; chain copies: 3; dsDNA, one strand shown
Summary of the method: as §1

[13] = target: T8, SPIC (Homo sapiens, UniProt Q8N5J4 1-248); details: protein: recombinant; tags: N-terminal GST; dsDNA, one strand shown
T8 sequence: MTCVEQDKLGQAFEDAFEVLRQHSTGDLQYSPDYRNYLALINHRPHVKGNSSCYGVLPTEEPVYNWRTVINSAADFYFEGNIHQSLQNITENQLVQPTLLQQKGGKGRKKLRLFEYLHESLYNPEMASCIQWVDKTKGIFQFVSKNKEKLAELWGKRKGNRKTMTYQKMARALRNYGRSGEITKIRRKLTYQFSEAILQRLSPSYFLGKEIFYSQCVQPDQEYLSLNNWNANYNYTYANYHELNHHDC
Summary of the method: as §1

[14] = target: ELF4 (Homo sapiens, UniProt Q99607 1-663); details: protein: recombinant; tags: N-terminal GST; dsDNA, one strand shown
Summary of the method: as §1

[15] = target: T9, ELK4 (Homo sapiens, UniProt P28324-2 1-405); details: protein: recombinant; tags: N-terminal GST; dsDNA, one strand shown
T9 sequence: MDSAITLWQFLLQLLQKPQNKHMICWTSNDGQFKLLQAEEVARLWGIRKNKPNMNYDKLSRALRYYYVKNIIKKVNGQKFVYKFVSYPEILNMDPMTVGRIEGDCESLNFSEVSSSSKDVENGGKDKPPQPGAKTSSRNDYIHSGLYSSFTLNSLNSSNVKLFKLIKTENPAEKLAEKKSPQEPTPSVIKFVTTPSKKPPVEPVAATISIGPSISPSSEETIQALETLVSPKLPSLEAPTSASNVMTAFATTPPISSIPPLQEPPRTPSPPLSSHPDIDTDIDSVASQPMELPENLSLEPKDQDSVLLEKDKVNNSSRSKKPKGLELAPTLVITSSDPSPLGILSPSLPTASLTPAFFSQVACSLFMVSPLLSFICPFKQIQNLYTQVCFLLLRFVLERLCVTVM
Summary of the method: as §1

[16] = target: T10, ETV2 (Homo sapiens, UniProt O00321 1-342); details: protein: recombinant; tags: N-terminal GST; dsDNA, one strand shown
T10 sequence: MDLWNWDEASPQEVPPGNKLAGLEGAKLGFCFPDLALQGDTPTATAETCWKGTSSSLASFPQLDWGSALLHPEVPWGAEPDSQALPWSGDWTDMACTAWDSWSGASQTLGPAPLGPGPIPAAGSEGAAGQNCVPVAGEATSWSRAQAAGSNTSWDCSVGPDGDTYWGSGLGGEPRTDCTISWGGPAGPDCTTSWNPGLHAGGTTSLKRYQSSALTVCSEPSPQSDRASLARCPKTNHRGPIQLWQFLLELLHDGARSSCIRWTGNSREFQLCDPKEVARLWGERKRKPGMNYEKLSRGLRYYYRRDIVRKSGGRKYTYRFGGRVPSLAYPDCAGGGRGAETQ
Summary of the method: as §1

[17] = target: T11, ELF3 (Homo sapiens, UniProt P78545 1-371); details: protein: recombinant; tags: N-terminal GST; dsDNA, one strand shown
T11 sequence: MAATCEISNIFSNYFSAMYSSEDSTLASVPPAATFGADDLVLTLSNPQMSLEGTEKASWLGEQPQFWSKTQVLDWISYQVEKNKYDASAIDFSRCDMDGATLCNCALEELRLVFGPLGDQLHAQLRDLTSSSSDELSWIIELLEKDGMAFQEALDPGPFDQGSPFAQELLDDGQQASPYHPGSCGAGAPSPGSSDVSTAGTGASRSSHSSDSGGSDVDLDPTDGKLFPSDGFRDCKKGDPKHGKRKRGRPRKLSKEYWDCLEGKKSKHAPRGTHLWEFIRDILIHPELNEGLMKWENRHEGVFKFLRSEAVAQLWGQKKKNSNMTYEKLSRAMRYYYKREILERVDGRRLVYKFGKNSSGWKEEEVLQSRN
Summary of the method: as §1

[18] = target: CRX (Homo sapiens, UniProt O43186 1-299); details: protein: recombinant; tags: N-terminal GST; dsDNA, one strand shown
Summary of the method: as §1

[19] = target: ETV1 (Homo sapiens, UniProt P50549 1-477); details: protein: recombinant; tags: N-terminal GST; dsDNA, one strand shown
Summary of the method: as §1

HSF1, sequence (Q00613 whole entry): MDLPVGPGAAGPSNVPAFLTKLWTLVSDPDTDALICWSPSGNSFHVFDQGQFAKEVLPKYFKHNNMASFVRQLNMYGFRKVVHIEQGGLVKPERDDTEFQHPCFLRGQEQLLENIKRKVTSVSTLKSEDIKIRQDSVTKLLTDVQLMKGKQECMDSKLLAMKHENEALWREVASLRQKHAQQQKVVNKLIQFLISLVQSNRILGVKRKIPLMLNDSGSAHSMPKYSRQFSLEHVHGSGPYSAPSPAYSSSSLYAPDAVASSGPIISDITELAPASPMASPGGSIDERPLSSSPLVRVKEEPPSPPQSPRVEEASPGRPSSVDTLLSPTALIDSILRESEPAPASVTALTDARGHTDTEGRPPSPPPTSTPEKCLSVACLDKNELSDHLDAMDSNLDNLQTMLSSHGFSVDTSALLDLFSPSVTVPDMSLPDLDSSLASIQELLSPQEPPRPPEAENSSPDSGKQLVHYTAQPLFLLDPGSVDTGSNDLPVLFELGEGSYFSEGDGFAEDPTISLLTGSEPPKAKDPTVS
ELF1, sequence (P32519 whole entry): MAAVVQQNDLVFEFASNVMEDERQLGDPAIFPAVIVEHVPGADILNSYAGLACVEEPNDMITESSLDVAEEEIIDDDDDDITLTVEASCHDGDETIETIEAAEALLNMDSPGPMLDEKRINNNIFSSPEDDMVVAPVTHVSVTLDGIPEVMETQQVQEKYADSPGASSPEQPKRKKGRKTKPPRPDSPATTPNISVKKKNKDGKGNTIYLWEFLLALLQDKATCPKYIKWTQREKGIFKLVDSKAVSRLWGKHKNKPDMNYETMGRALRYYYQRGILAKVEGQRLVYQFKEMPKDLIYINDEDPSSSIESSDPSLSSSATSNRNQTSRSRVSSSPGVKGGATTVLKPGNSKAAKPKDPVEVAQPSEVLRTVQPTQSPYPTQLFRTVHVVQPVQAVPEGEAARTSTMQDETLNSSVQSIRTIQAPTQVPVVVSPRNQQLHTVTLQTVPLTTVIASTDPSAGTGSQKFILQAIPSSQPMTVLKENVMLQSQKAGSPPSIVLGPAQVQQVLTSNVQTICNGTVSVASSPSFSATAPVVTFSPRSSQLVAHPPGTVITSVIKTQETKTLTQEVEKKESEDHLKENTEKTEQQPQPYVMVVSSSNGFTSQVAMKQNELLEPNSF
CRX, sequence (O43186 whole entry): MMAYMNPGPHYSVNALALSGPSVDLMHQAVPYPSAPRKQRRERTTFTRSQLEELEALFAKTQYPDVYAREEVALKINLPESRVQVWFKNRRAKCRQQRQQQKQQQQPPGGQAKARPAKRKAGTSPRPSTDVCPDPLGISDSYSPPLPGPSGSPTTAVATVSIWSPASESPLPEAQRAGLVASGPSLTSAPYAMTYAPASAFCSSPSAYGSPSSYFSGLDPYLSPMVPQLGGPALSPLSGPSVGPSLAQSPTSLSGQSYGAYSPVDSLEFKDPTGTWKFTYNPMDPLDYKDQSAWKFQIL
SPIB, sequence (Q01892 whole entry): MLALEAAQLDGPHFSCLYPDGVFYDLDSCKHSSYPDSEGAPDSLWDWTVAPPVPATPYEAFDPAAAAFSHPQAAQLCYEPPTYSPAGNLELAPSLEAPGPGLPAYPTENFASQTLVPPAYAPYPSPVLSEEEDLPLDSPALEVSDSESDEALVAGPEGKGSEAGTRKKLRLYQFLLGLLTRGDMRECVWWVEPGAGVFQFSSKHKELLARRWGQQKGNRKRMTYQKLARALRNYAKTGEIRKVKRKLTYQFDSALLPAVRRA
ELF4, sequence (Q99607 whole entry): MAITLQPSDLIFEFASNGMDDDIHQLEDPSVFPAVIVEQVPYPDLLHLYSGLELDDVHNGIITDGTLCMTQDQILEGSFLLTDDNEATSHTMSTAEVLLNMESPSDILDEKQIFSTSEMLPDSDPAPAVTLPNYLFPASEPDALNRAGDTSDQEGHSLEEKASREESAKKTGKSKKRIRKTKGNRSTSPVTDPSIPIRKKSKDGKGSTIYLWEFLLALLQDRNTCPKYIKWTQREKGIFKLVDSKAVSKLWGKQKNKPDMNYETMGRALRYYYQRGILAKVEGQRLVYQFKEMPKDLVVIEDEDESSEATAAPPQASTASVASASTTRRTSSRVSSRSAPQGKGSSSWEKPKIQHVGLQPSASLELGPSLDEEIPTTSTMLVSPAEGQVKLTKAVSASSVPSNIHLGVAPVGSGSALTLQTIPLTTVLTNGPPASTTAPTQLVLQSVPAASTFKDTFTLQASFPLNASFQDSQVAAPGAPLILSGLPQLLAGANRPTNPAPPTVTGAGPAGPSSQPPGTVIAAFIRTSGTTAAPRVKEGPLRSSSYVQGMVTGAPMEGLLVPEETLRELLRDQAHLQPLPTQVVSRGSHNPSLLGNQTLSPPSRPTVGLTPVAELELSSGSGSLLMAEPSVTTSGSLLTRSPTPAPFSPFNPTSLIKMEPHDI
ETV1, sequence (P50549 whole entry): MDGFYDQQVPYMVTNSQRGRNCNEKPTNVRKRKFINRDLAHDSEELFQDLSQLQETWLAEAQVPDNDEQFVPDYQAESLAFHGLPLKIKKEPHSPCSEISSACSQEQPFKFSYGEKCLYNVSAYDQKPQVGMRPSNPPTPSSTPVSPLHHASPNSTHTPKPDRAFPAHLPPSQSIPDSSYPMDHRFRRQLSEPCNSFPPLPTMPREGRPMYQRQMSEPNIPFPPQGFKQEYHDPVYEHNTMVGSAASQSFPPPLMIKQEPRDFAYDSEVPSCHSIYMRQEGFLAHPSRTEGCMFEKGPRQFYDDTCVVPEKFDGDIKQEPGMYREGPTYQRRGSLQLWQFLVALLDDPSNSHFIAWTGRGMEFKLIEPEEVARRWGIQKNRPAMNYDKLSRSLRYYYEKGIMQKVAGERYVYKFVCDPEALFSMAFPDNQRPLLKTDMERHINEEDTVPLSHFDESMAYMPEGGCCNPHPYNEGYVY
ETV5, sequence (P41161 whole entry): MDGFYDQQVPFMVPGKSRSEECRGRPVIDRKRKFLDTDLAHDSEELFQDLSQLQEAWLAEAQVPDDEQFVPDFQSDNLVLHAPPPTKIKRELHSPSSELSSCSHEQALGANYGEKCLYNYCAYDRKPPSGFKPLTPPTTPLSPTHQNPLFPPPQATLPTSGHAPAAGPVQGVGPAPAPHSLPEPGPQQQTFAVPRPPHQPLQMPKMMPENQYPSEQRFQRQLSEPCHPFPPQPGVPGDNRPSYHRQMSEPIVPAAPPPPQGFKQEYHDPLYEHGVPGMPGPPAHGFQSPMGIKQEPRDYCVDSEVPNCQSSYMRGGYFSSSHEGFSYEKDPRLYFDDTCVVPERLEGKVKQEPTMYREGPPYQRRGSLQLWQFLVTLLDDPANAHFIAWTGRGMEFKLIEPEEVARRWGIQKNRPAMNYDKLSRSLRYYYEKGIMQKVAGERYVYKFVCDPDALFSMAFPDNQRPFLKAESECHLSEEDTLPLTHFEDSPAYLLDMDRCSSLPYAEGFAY

Sequence: CTTTTG
- binding signal [1]: 1.42 fold enrichment (6-mer frequency, TF over GST control)
- binding signal [2]: 1.35 fold enrichment (6-mer frequency, TF over GST control)
- binding signal [3]: 1.41 fold enrichment (6-mer frequency, TF over GST control)
- binding signal [4]: 1.25 fold enrichment (6-mer frequency, TF over GST control)
- binding signal [5]: 1.34 fold enrichment (6-mer frequency, TF over GST control)
- binding signal [6]: 1.32 fold enrichment (6-mer frequency, TF over GST control)
- binding signal [7]: 1.6 fold enrichment (6-mer frequency, TF over GST control)
- binding signal [8]: 1.42 fold enrichment (6-mer frequency, TF over GST control)
- binding signal [9]: 1.23 fold enrichment (6-mer frequency, TF over GST control)
- binding signal [10]: 1.3 fold enrichment (6-mer frequency, TF over GST control)
- binding signal [11]: 1.38 fold enrichment (6-mer frequency, TF over GST control)
- binding signal [12]: 1.36 fold enrichment (6-mer frequency, TF over GST control)
- binding signal [13]: 1.36 fold enrichment (6-mer frequency, TF over GST control)
- binding signal [14]: 1.42 fold enrichment (6-mer frequency, TF over GST control)
- binding signal [15]: 1.35 fold enrichment (6-mer frequency, TF over GST control)
- binding signal [16]: 1.25 fold enrichment (6-mer frequency, TF over GST control)
- binding signal [17]: 1.39 fold enrichment (6-mer frequency, TF over GST control)
- binding signal [18]: 1.43 fold enrichment (6-mer frequency, TF over GST control)
- binding signal [19]: 1.3 fold enrichment (6-mer frequency, TF over GST control)
